In PubChem BioAssay (NCATS):
Results filed as inconclusive are left out. Active and inactive are the calls of the source. Calls come from the whole dose curve; as a rule, active = well fitted inhibition curve with a large enough effect; inconclusive = small, poorly fitted or top-dose-only effect; inactive = no such curve, though single readings can be large or run the other way.

Experiment: qHTS assay to identify inhibitors of the type 1 interferon - major histocompatibility complex class I in skeletal muscle: Counter screen cell viability and HiBit confirmation (AID 1347412); note: nearly all actives have a fitted effect of over 60% in size
Conditions: iHSKM muscle cells + IFN-b, HiBiT or CellTiter-Glo, 24 h; HiBiT
Source text: Assay Submitter (PI): Travis B. Kinder Ph.D. & James Inglese Ph.D. Assay Development and Screening Technology Laboratory (ADST) National Center for Advancing Translational Sciences (NCATS), Rockville, MD National Institute of Health (NIH), Bethesda, Maryland Idiopathic inflammatory myopathies, collectively referred to as myositis, are a group of rare autoimmune diseases characterized by skeletal muscle inflammation, weakness, and usually accompanied by systemic pathologies of the skin, lungs, or vasculature. Current immunosuppressive therapies and glucocorticoids are often not curative and are accompanied by harsh side effects, especially in children with juvenile myositis. We initiated a drug repurposing and development program to identify more targeted, less toxic therapeutics to treat myositis. Although its cause is not known, muscle from a subset of patients have an abundance of the inflammatory type 1 interferon (IFN) and a down-stream product major histocompatibility complex class I (MHC class I), which are both thought to contribute to damage and weakness. We conducted quantitative high throughput screening on 6,576 compounds (4,679 unique) through a series of cell-based assays to identify those that inhibit the IFN-stimulated expression of MHC class I in muscle precursor cells (myoblasts). The compound identification and evaluation strategy utilized a primary screen with reporter-tagged MHC class I in genome-engineered myoblasts, ATP content counter screen for viability, HLA-ABC immunofluorescence secondary screen, and HLA-B RT-qPCR tertiary screen. The primary screen utilized CRISPR/Cas9 genome-engineering of immortalized human myoblasts, C25cl48, where a pro-luminescent reporter HiBit was fused to the C-terminus of endogenous MHC class I allele HLA-B*08:01 (HLA-B HiBit myoblasts). HiBit is an 11 amino acid fragment of NanoLuc luminescent reporter (Promega Corporation), and when complexed to the larger LgBit fragment, the reconstituted enzyme produces light in the presence of furimazine substrate (Schwinn et al., 2018). Briefly, HLA-B HiBit myoblasts were plated into 1536-well plates, treated with 4.0 ng/ml human IFN-beta and 650 inhibitory compounds identified from primary screening in a 12-point, 1:3 titration with a high final concentration of 46 uM. Compounds were pinned into duplicate plates, with one for HiBit confirmation and one for ATP content viability assay. After 24 hrs of treatment, cells were assayed by either Nano-Glo HiBiT Lytic Detection System (Promega) or CellTiter Glo (Promega), and luminescence measured by a ViewLux 1430 Ultra HTS (Perkin Elmer). References: Schwinn MK, Machleidt T, Zimmerman K, Eggers CT, Dixon AS, Hurst R, Hall MP, Encell LP, Binkowski BF, Wood K V. 2018. CRISPR-Mediated Tagging of Endogenous Proteins with a Luminescent Peptide. ACS Chem Biol 13:467-474. doi:10.1021/acschembio.7b00549
PROTOCOL TABLE (as described by Inglese et al., 2007) SEQUENCE No. (e.g., 1, 2, 3, etc.); […] (e.g., Cells, Incubation, Reagent, etc.); VALUE; DESCRIPTION 1a; Cells; 5 uL; Use a Multidrop Combi (Thermo Scientific) to seed 300 cells/well into 16 Greiner 1536 well white/solid bottom, high base, TC plates in 5 ul/well of iHSKM growth medium (GM) without dexamethasone into columns 1+2. Add metal lids with gas-exchange holes 1b; Cells; 5 uL; Use a Multidrop Combi (Thermo Scientific) to seed 300 cells/well into 16 Greiner 1536 well white/solid bottom, high base, TC plates in 5 ul/well of iHSKM GM without dexamethasone + 4 ng/ml IFN-b into columns 3 - 48. Add metal lids with gas-exchange holes 2; Incubate; 1 hr; Incubate at 37 C, 5% CO2, 95% RH 3; Compounds; 23 nl; Use Pin Tool (Wako) to transfer DMSO control, 92 uM final digitonin cytotoxic control, ruxolitinib IFN-b inhibitor control [High Concentration = 80 uM final, 16-pt, 1:2 in duplicate], and library compounds in DMSO. […]
% is set by controls: 0 for no effect and ±100 for the full control effect; potency is the fitted concentration of half-maximal effect.

Question: For `C=C1CC[C@@H]2[C@](C)(CO)[C@H](O)CC[C@@]2(C)[C@@H]1C/C=C1/C(=O)OC[C@H]1O`, which Potency is on record?
Answer: 12.5 µM (active)

Question: Which Potency does the source give for `CN(C)C/C=C/C(=O)Nc1ccc(C(=O)Nc2cccc(Nc3ncc(Cl)c(-c4c[nH]c5ccccc45)n3)c2)cc1` here?
Answer: 0.442 µM (active)

Question: With `COc1cc2c(Nc3ccc(Cl)c(Cl)c3F)ncnc2cc1OCC1C[C@@H]2CN(C)C[C@@H]2C1` (stereo not given in full) as the molecule, how does the Potency read?
Answer: 19.8 µM (active)

Question: With `CNC(=O)c1ccc(Nc2ncc(C(F)(F)F)c(NCc3nccnc3N(C)S(C)(=O)=O)n2)cc1` as the molecule, how does the Potency read?
Answer: 3.52 µM (active)

Question: For `CC(=O)c1cnc2ccc(-c3cc(Cl)c(O)c(Cl)c3)nc2c1NC1CCC(CN(C)C)CC1` (stereo not given), which Potency is on record?
Answer: 0.0991 µM (active)

Question: With `COc1cc(N2CCC(N(C)C)CC2)ccc1Nc1ncc(Cl)c(Nc2ccccc2P(C)(C)=O)n1` as the molecule, how does the Potency read?
Answer: 3.13 µM (active)

Question: Which Potency does the source give for `CCOc1cc2ncc(C#N)c(Nc3ccc(OCc4ccccn4)c(Cl)c3)c2cc1NC(=O)/C=C/CN(C)C` here?
Answer: 1.57 µM (active)

Same assay, conditions: iHSKM muscle cells + IFN-b, HiBiT or CellTiter-Glo, 24 h; Viability

Question: Which Potency does the source give for `COc1cc2c(Nc3ccc(Cl)c(Cl)c3F)ncnc2cc1OCC1C[C@@H]2CN(C)C[C@@H]2C1` (stereo not given in full) here?
Answer: 17.6 µM (active)

Question: With `Cc1cc(Nc2ncc(Cl)c(Nc3ccccc3S(=O)(=O)C(C)C)n2)c(OC(C)C)cc1C1CCNCC1` as the molecule, how does the Potency read?
Answer: 27.9 µM (active)

Same assay, conditions: iHSKM muscle cells + IFN-b, HiBiT or CellTiter-Glo, 24 h; Viability; at 45.9 µM (top of the series)

Question: For `C[C@@H]1CCN(C(=O)CC#N)C[C@@H]1N(C)c1ncnc2[nH]ccc12`, which activity change, negative = inhibition is on record?
Answer: -5.51% (inactive)

Question: Which activity change, negative = inhibition does the source give for `C=C1CC[C@@H]2[C@](C)(CO)[C@H](O)CC[C@@]2(C)[C@@H]1C/C=C1/C(=O)OC[C@H]1O` here?
Answer: -7.87% (inactive)

Question: For `CN(C)C/C=C/C(=O)Nc1ccc(C(=O)Nc2cccc(Nc3ncc(Cl)c(-c4c[nH]c5ccccc45)n3)c2)cc1`, which activity change, negative = inhibition is on record?
Answer: -19.3% (inactive)

Question: Which activity change, negative = inhibition does the source give for `CNC(=O)c1ccc(Nc2ncc(C(F)(F)F)c(NCc3nccnc3N(C)S(C)(=O)=O)n2)cc1` here?
Answer: -7.39% (inactive)

Question: For `CC(=O)c1cnc2ccc(-c3cc(Cl)c(O)c(Cl)c3)nc2c1NC1CCC(CN(C)C)CC1` (stereo not given), which activity change, negative = inhibition is on record?
Answer: -15.7% (inactive)

Question: Which activity change, negative = inhibition does the source give for `NS(=O)(=O)OC[C@@H]1C[C@@H](n2ccc3c(N[C@H]4CCc5ccccc54)ncnc32)C[C@@H]1O` here?
Answer: -12.3% (inactive)
